High-throughput results as filed in PubChem.
Compounds with a hit are over-represented: about 0.65% of the library has one in this group of screens.
BJeLR viability – MLPCN primary cell-based screen for lethality selective to Ras in HRASV12 cells; BJeLR (HRASV12) viability, CellTiter-Glo ATP luminescence, 48 h; inhibition, % (concentration not given with the values); 300,000 compounds, 0.17% hits; AID 1554, 2009; in the data active means inhibition above about 50%
Sa RN4220 lethal – growth inhibition of S. aureus RN4220, primary screen, OD600 | 16 h | AID 1259311, 2017 | 330,000 compounds, 0.33% hits | inhibition, % (no concentration beside the values); in the data active means inhibition above about 85%;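 further: plate controls were untreated cells for no effect and reference antibiotic for full effect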
ugtP null kill – growth inhibition of ugtP-null S. aureus, primary screen, RN4220 ugtP deletion, OD600 | 16 h | growth inhibition, % (concentration not given with the values) | 330,000 compounds, 0.54% hits | AID 1259309, 2017; in the data active means growth inhibition above about 68%;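 further: plate controls were untreated wells for no effect and antibiotic for full effect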
* = called active by the depositor; . = no result given.

SMILES	BJeLR viability	Sa RN4220 lethal	ugtP null kill
COc1ccc(Cn2nnc3c(=O)[nH]c(C(=O)NCCc4ccc(F)cc4)nc32)cc1OC	3.7	-2.6	4.2
Cc1ccccc1Cn1nnc2c1C(=O)c1ccccc1C2=O	-5.8	39.0	50.8
CN1CCO/C1=C(\C(Cl)=C(Cl)Cl)[N+](=O)[O-]	-5.7	3.7	1.6
O=C(c1ccccc1)C1CCN(C(=O)Nc2ccccc2)CC1	7.5	0.3	-0.8
O=C(N=Nc1c(O)[nH]c(=O)[nH]c1=O)C1COc2cc3ccccc3cc2O1 (stereo not given)	-4.0	9.1	3.1
N=C1SC(c2ccccc2)C(=O)N1c1ncc(Cc2ccccc2Cl)s1 (stereo not given)	12.5	81.0	89.9*
CC1(C)CC(NC(=O)COc2ccc(Br)cc2Cl)CC(C)(C)N1	9.2	2.2	3.3
O=C(Cc1ccccc1)Nc1cccc([N+](=O)[O-])c1	-0.1	-0.3	-1.4
O=C(Nc1cccc(Cl)c1)c1cccc(Oc2ccc([N+](=O)[O-])cc2Cl)c1	2.5	-12.0	-21.7
Oc1ccccc1-c1cc(C(F)(F)C(F)F)nc(-c2ccccc2)n1	-2.8	2.0	16.0
O=S(=O)(c1c(F)cccc1F)N1CCCC2CCCCC21 (stereo not given)	.	0.6	-3.1
CSc1ccc(CN(C)CC(=O)N(C)CC(=O)Nc2ccccc2Br)cc1	.	0.4	3.2
O=C(COc1ccc(Cl)cc1)Nc1ncc([N+](=O)[O-])s1	11.7	100.0*	98.3*
COc1cc(/C=C2/CC/C(=C/c3ccc(O)c(OC)c3)C2=O)ccc1O	20.6	18.0	19.4
CCOP(=O)(OCC)C(Cc1ccccc1)NC(C)=O (stereo not given)	0.6	4.4	6.5
COc1ccc(C(=O)N2C(=S)NC(=O)/C2=C\c2ccc(C)cc2)cc1	5.1	-9.4	100.1*
O=C(CSc1ccccn1)Nc1ccc(NC(=O)CSc2ccccn2)cc1	-1.5	2.2	1.9
Cc1cc(NN=Cc2ccccc2O)nc(-c2ccccc2O)n1	.	-1.8	-15.1
O=C(Nc1ccc(Cl)c(Cl)c1)ON=Cc1ccncc1	.	100.4*	100.5*
Cc1nc(-c2cccc(NS(=O)(=O)c3ccc4ccccc4c3)c2)cs1	-7.8	18.1	91.3*
O=C(CCN1C(=O)/C(=C/c2cccs2)SC1=S)Nc1ccc(C(=O)O)c(O)c1	2.3	2.7	-6.7
Cn1c(-c2ccccc2)c(C(=O)CCl)c2ccccc21	18.1	27.3	8.9
O=C(NN=Cc1ccc([N+](=O)[O-])o1)c1cn2ccc3ccccc3c2n1	.	52.8	100.5*
N#CCN1CCC/C1=C\[N+](=O)[O-]	-5.9	1.2	6.8
CCn1cc(C(=O)NN)c(=O)c2cc(F)c(N3CCCCC3)cc21	20.2	5.9	9.3
SMILES	BJeLR viability	Sa RN4220 lethal	ugtP null kill
NS(=O)(=O)c1ccc(NC(=O)c2cc(-c3cccs3)nc3ccccc23)cc1	62.7*	.	.
Cc1ccc(C(NC(=O)C(C)C)c2cc([N+](=O)[O-])c3cccnc3c2O)cc1 (stereo not given)	-8.6	91.6*	95.1*
CC(C)Oc1cccc(C(=O)NC(=S)Nc2ccc(N3CCN(C)CC3)cc2)c1	15.0	5.8	97.7*
Cc1nc(N)nc(N)c1CCCc1ccc(Cl)c(Cl)c1	57.1*	19.1	1.6
NC(N)=NN=Cc1ccc(OCc2ccccc2Cl)cc1	.	100.3*	100.8*
N=c1c2c(n(Cc3ccc([N+](=O)[O-])cc3)c3c1CCC3)CCCC2	-8.3	0.3	8.3
CCOc1ccccc1C(=O)N1CCN(c2cccc(Cl)c2)CC1	52.9*	0.8	8.9
COc1cc(C(=O)NCc2ccncc2)cc(OC)c1OC	-2.6	0.5	1.4
COc1ccc(N(C(=O)Cc2cccs2)C(C(=O)NC2CCCC2)c2ccncc2)cc1 (stereo not given)	7.3	1.8	4.7
